In all, about 310,000 compounds went through this assay and about 11,000 (3.5%) were called active. Not shown: some 4% with an inconclusive outcome. Calls follow the shape of the dose curve; as a rule, active = well fitted inhibition curve with a large enough effect; inconclusive = small, poorly fitted or top-dose-only effect, or another doubt; inactive = no such curve, though single readings can be large or run the other way. The entries come from a sample that favours actives as a whole.
Potency is read from the fitted curve at half-maximal effect.

The target of the assay is 4'-phosphopantetheinyl transferase ffp (Bacillus subtilis) (UniProt Q9F4F7). Nature of the assay: qHTS Assay for Inhibitors of Bacillus subtilis Sfp phosphopantetheinyl transferase (PPTase).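 Also: the enzyme is Sfp with the accession as filed and its product quenches rhodamine fluorescence.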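 As to largest response in the series, negative = inhibition: 0% = enzyme reaction without inhibitor and -100% = no enzyme wells.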 Particulars: Biochemical Sfp PPTase activity. In outline:
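Sfp 15 nM + cpd, 15 min RT; start w/ rhodamine-CoA 5 uM, BHQ-2-YbbR 12.5 uM (final); 50 mM Hepes pH 7.6, 10 mM MgCl2, 0.01% NP-40, 0.01% BSA; read 525/598 nm at 0 and 30 min.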
(qHTS replaces the single test concentration by a dilution series.)
As to `Cc1cccc(N2CCN(C(=O)c3cccc(N4C(=O)C5C6C=CC(C6)C5C4=O)c3)CC2)c1C` (configuration not stated), the largest response in the series, negative = inhibition was 14.6% (inactive).

As to `CSC(=S)N/N=C/c1c[nH]c2ccccc12`, the largest response in the series, negative = inhibition was 7.95% (inactive).

For `COC(=O)c1sc(=S)n(-c2ccccc2)c1N`, the Potency is 31.6 µM (active).

For `O=C(COc1ccc(S(=O)(=O)Nc2cccc(C(F)(F)F)c2)cc1)N1CCOCC1`, the largest response in the series, negative = inhibition is 9.23% (inactive).

As to `O=C(CN1CCN(c2cccc(Cl)c2)CC1)Nc1ccc(S(=O)(=O)N2CCOCC2)cc1`, the largest response in the series, negative = inhibition was 13% (inactive).

Consider `Cc1ccc(C(CNC(=O)Nc2ccccc2)N2CCN(C)CC2)cc1` (configuration not stated), for which the largest response in the series, negative = inhibition is 6.82% (inactive).

As to `COc1ccccc1N1CCN(C(=O)c2ccc(NC3=NC4CS(=O)(=O)CC4S3)cc2)CC1` (configuration not stated), the largest response in the series, negative = inhibition was 11.2% (inactive).

Consider `CN1CCN(c2ccccc2NC(=O)COc2ccc(C3CCCCC3)cc2)CC1`, for which the largest response in the series, negative = inhibition was -19.2% (inactive).

Turning to `Nn1cnnc1N/N=C/c1cc([N+](=O)[O-])c(Cl)cc1Cl`, the Potency was 50.1 µM (active).

As to `CC(C)C(N)C(=O)OCCOCn1cnc2c(=O)[nH]c(N)nc21` (configuration not stated), the largest response in the series, negative = inhibition is -9.12% (inactive).

Take `COc1ccc(OC)c(Nc2nc(-c3ccc(O)c(O)c3)cs2)c1`: the largest response in the series, negative = inhibition was -45.7% (inactive).

For `Cc1ccccc1/C=C\c1nc(O)c([N+](=O)[O-])c(=O)[nH]1`, the largest response in the series, negative = inhibition was 2.6% (inactive).

`Nc1cc(N2CCCCCC2)c2nonc2c1[N+](=O)[O-]`: the largest response in the series, negative = inhibition was 12.7% (inactive).

Turning to `Cc1ccc(-c2ccnc3[nH]n(-c4ccccc4)c(=O)c23)cc1`, the largest response in the series, negative = inhibition is 9.66% (inactive).

For the molecule `Cc1ccc(/C=N/NC(=O)c2cc3ccccc3cc2O)o1`, the largest response in the series, negative = inhibition is 13.6% (inactive).

`COc1cc(C2/C(=C(\O)c3ccc4c(c3)CC(C)O4)C(=O)C(=O)N2c2nnc(C)s2)cc(OC)c1OC` (configuration not stated): the largest response in the series, negative = inhibition is -19.8% (inactive).

In the case of `CCC(CC)C(=O)Nc1c2c(nn1-c1ccc(C)cc1)CS(=O)(=O)C2`, the largest response in the series, negative = inhibition was 4.15% (inactive).

Consider `CCCn1c(C2CCCN2c2nc(-c3ccc(OC)cc3)cs2)nc2ccccc21` (configuration not stated), for which the Potency was 89.1 µM (active).

Consider `Cc1cc(N2CCN(S(=O)(=O)c3ccc(C)c(C)c3)CC2)c2ccccc2n1`, for which the largest response in the series, negative = inhibition is -20.8% (inactive).

With `O=c1cc(-c2ccc(O)cc2)oc2c(-c3cc(-c4cc(=O)c5c(O)cc(O)cc5o4)ccc3O)c(O)ccc12`, the largest response in the series, negative = inhibition is -11.5% (inactive).

`O=C(Nc1ccc(Cl)cc1)c1cccc(OC(=S)N2CCOCC2)c1`: the largest response in the series, negative = inhibition is 5.61% (inactive).

With `COCCn1c(SCC(=O)N2CCCCCC2)nc2c(c1=O)SCC2`, the largest response in the series, negative = inhibition was 4.45% (inactive).

As to `CCCCc1nnc(NC(=O)CS(=O)(=O)Cc2ccccc2)s1`, the largest response in the series, negative = inhibition was 8.57% (inactive).

Consider `CCc1ccc(NC(=O)N2CCN(c3ccccc3)CC2)cc1`, for which the largest response in the series, negative = inhibition was 3.63% (inactive).

With `COC(=O)c1ccc2c(=O)n(CCN3CCOCC3)c(SCC(=O)Nc3cccc(OC)c3)nc2c1`, the largest response in the series, negative = inhibition was 0.982% (inactive).

Turning to `COC(=O)c1ccc(CNC(=O)c2ccc3oc(C(C)C)nc3c2)cc1`, the largest response in the series, negative = inhibition was 14.1% (inactive).

As for `O=C1C=CC(=O)N1c1ccc(N2CCCCC2)cc1`, the Potency is 7.08 µM (active).

Take `NS(=O)(=O)c1ccc(NC(=S)Nc2ccc(Br)c(Cl)c2)cc1`: the Potency is 56.2 µM (active).

As to `O=C(CC1Nc2ccccc2NC1=O)Nc1ccccc1NC(=O)CC1Nc2ccccc2NC1=O` (configuration not stated), the largest response in the series, negative = inhibition was -13.5% (inactive).

With `COc1cc(NC(=O)c2ccccc2)c(OC)cc1NC(=O)Cc1ccccc1`, the largest response in the series, negative = inhibition is -10.9% (inactive).

Consider `Cc1ccc(-n2c(C)nnc2SCC(=O)NC2CC2)cc1`, for which the largest response in the series, negative = inhibition was 4.57% (inactive).

As to `CC1=C(C)CC2C(=O)N(c3cccc4ccccc34)C(=O)C2C1` (configuration not stated), the Potency was 39.8 µM (active).

In the case of `CCc1cc(=O)oc2c(C)c(OCC(=O)N3CC[C@@]4(O)CCCC[C@H]4C3)ccc12`, the largest response in the series, negative = inhibition was 6.44% (inactive).

Take `Cc1ccn2c(=O)c(C(=O)NCCC3=CCCCC3)c(O)nc2c1`: the largest response in the series, negative = inhibition was -5.56% (inactive).

With `CN(C)S(=O)(=O)c1ccc(C(=O)NCCN=C2NS(=O)(=O)c3ccccc32)cc1`, the largest response in the series, negative = inhibition was 2.12% (inactive).

For `CC(C)=CCc1c(O)c(CC=C(C)C)c2occ(-c3ccc(O)cc3)c(=O)c2c1O`, the largest response in the series, negative = inhibition is -6.29% (inactive).

As for `COc1cccc(Cn2cc(/C=N/NC(=O)c3cc(O)cc(O)c3)c3ccccc32)c1`, the largest response in the series, negative = inhibition was -18.5% (inactive).

Consider `O=C(Nc1nc(-c2ccncc2)cs1)C1COc2ccccc2O1` (configuration not stated), for which the Potency is 8.91 µM (active).

Take `O=C(COc1ccc(Cl)cc1)Nc1ccc2oc(=O)ccc2c1`: the largest response in the series, negative = inhibition was -10.1% (inactive).

Turning to `Fc1ccc(/C=N/n2c(COc3ccccc3)n[nH]c2=S)cc1`, the Potency was 56.2 µM (active).

Take `CC1CCN(C(=S)c2cccc(O)c2)CC1`: the Potency is 25.1 µM (active).

In the case of `CC(C)c1cc(C(=O)N/N=C/C(Br)=C/c2ccccc2)n[nH]1`, the largest response in the series, negative = inhibition was 3.6% (inactive).

`Cc1cc(C)c(NC(=O)CN2CCCCCC2)c(C)c1`: the largest response in the series, negative = inhibition is -2.37% (inactive).

In the case of `CC(CC(=O)N1CCN(c2ccccc2)CC1)S(=O)(=O)c1ccc2c(c1)NC(=O)CS2` (configuration not stated), the largest response in the series, negative = inhibition is 13.4% (inactive).

Take `COC(=O)C(C)Oc1ccc2c(c1)O/C(=C\c1cccc(Br)c1)C2=O` (configuration not stated): the largest response in the series, negative = inhibition is -9.46% (inactive).

With `O=C(Nc1cccc(F)c1)NC1CCCCCCC1`, the largest response in the series, negative = inhibition is 8.11% (inactive).

In the case of `O=C(Nc1nc2ccc([N+](=O)[O-])cc2s1)c1ccc(S(=O)(=O)N2CCCc3ccccc32)cc1`, the largest response in the series, negative = inhibition was -0.333% (inactive).

In the case of `CCOc1ccc(-n2c(SCC(=O)Nc3ccc(OC)cc3)nc3sc4c(c3c2=O)CCN(C)C4)cc1`, the largest response in the series, negative = inhibition is -4.55% (inactive).

As for `COc1ccc(CCNC(=O)Cc2ccc(C)cc2)cc1OC`, the Potency was 39.8 µM (active).

Regarding `O=C(N/N=C\C1CC=CCC1)c1ccc(Br)o1` (configuration not stated), the largest response in the series, negative = inhibition is 5.57% (inactive).

Turning to `COc1ccccc1CN1CCN(C(c2ccccc2)c2ccccc2)CC1`, the largest response in the series, negative = inhibition is -9.22% (inactive).

Regarding `Cc1cc(C)c(S(=O)(=O)N(C)CC(=O)NCC2CCCO2)c(C)c1` (configuration not stated), the largest response in the series, negative = inhibition is 16.6% (inactive).

As for `O=C(CSc1nnc(-c2cccnc2)n1Cc1ccco1)c1ccc(Cl)c(Cl)c1`, the Potency is 28.2 µM (active).

Take `CN(CCC(=O)Nc1cc(S(=O)(=O)N(C)C)ccc1Cl)CC(=O)Nc1ccc(F)cc1`: the largest response in the series, negative = inhibition was 13.5% (inactive).

With `Cc1ccc(N2C(=O)C3CC3C2=O)cc1` (configuration not stated), the largest response in the series, negative = inhibition is 15.7% (inactive).

`Cc1c(C(=O)NC(C)C2CC3CCC2C3)cccc1[N+](=O)[O-]` (configuration not stated): the largest response in the series, negative = inhibition is 6.2% (inactive).

Regarding `CC(C)(C)NS(=O)(=O)c1ccc(NC(=O)C2CCCO2)cc1` (configuration not stated), the largest response in the series, negative = inhibition is 9.67% (inactive).

Take `CCC(=O)Nc1ccc(-c2ccc(N3CCCCC3)nn2)cc1`: the largest response in the series, negative = inhibition was 14.4% (inactive).

Take `O=C(NC1CCCCC1)C1CCC(CNS(=O)(=O)c2ccccc2)CC1` (configuration not stated): the largest response in the series, negative = inhibition is -16.9% (inactive).

With `COc1ccc(N(C(=O)c2snc(C(N)=O)c2N)C(C(=O)NC2CCCC2)c2ccc(C)o2)c(OC)c1` (configuration not stated), the largest response in the series, negative = inhibition was -2.29% (inactive).

Take `CCOC(=O)Cc1csc(NC(=O)CSc2nc(C)cc(=O)[nH]2)n1`: the Potency is 17.8 µM (active).

As to `CCn1c(SCC(=O)c2ccc3ccccc3c2)nnc1-c1cccs1`, the largest response in the series, negative = inhibition was -21.9% (inactive).

Values taken from PubChem BioAssay AID1490 (National Center for Advancing Translational Sciences (NCATS), 2009).
